Screening data: PubChem BioAssay, several laboratories
PrPC TRFRET = reduces human prion protein on the cell surface; P04156; 370,000 compounds, 0.43% hits; AID 720596; inhibition, % at 13.8 µM; cell surface PrPC, TR-FRET read-out; in the data active = inhibition above about 24%; note: 0% = median of the test wells and 100% = reference compound wells
PrP UTR inh = suppresses PrP 5' UTR mRNA reporter expression; cell-based PrP 5' UTR mRNA reporter, plate reader; AID 488862; 340,000 compounds, 0.35% hits; inhibition, % (concentration not given with the values); in the data active = inhibition above about 52%; note: 0 = median of the neutral control wells
RecA splice inh = inhibitors of M. tuberculosis RecA intein splicing; 290,000 compounds, 0.75% hits; AID 2221; cell-free RecA intein splicing, fluorescence; inhibition, % (no concentration beside the values); P9WHJ3; in the data active = inhibition above about 30%;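 note: 0% = vehicle wells and 100% = reference inhibitor control wells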
Target sequence (P9WHJ3 whole entry, looked up, canonical isoform): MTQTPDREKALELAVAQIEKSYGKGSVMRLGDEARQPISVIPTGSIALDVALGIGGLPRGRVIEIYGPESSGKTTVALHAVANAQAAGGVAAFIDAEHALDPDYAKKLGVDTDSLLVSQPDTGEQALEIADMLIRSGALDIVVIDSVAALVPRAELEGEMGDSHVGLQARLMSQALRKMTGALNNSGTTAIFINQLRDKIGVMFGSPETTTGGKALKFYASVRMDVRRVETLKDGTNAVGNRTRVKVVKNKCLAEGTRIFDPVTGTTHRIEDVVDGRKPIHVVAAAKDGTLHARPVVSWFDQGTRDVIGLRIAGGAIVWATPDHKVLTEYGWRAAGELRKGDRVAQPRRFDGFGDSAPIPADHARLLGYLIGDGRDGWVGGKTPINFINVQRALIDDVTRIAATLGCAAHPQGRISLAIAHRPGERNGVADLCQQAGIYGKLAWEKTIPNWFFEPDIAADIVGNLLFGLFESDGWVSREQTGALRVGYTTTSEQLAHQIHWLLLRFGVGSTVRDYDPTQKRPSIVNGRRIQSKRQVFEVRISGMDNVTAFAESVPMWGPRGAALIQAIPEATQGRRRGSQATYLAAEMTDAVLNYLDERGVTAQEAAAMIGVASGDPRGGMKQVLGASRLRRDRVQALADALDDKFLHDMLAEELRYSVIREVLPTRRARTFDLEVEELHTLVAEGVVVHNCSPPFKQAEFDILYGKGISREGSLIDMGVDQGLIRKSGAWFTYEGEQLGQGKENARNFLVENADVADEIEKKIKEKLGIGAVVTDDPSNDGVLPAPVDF
PfHsp40 rescue = rescue of PfHsp40-mediated yeast toxicity; S. cerevisiae expressing PfHsp40, growth rescue, ATP luminescence; growth rescue, % at 12.5 µM; 340,000 compounds, 0.68% hits; AID 504582; in the data active = growth rescue above about 28%, passing the limit was not always enough;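 note: yeast W303a lacking pdr1 and pdr3 grown in galactose medium; growth measured after three days at 30 °C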
PriA SSB inh = K. pneumoniae PriA-SSBct interaction inhibition. AlphaScreen SSBct-PriA binding, biotinylated peptide. inhibition, % at 33 µM. 430,000 compounds, 0.6% hits. AID 1272365; in the data active = inhibition mostly above about 37%, no sharp cut-off; inactive = mostly below about 20%;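 note: plate controls were negative control peptide for no effect and reference peptide for full effect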
BJeLR lethal = BJeLR cell viability loss; BJeLR (HRASV12) viability, CellTiter-Glo ATP luminescence, 48 h; inhibition, % (test concentration not listed); 300,000 compounds, 0.17% hits; AID 1554; in the data active = inhibition above about 50%
GFP chromo cs = counter-screen: blocks GFP chromophore formation; shares compounds with RecA splice inh; cell-free GFP chromophore formation, fluorescence; EC50, µM; 2,100 compounds, 83% hits; AID 434968; call rule not given here
Active calls of the source: *; · = no result shown. Shown are actives, neighbours in structure and some others; about 1.9% of the full set was active somewhere.

SMILES | PrPC TRFRET | PrP UTR inh | RecA splice inh | PfHsp40 rescue | PriA SSB inh | BJeLR lethal | GFP chromo cs
Cc1cc(NC(=O)c2c(-c3ccccc3Cl)noc2C)n(-c2nc3c(c(=O)[nH]2)CCC3)n1 | · | · | · | · | -2 | · | ·
COCCN(Cc1ccoc1)C(=O)COc1ccccc1F | · | · | · | · | 3 | · | ·
O=C(C/C=N\OCc1c(Cl)cccc1Cl)Oc1ccc(Cl)cc1Cl | -1 | -13 | 45* | 0 | · | -7 | 27*
Cn1c(/N=C/c2c(O)ccc3ccccc23)nc2ccccc21 | -5 | -1 | 73* | 1 | · | · | 9.1*
N=c1c2c(-c3ccccc3)c(-c3ccccc3)n(Cc3ccco3)c2ncn1Cc1ccccc1 | 3 | -30 | 59* | -1 | 21 | 3 | 5.2*
COc1cc(C(=O)NC2CCCCN(Cc3cccc(Cl)c3)C2=O)cc(OC)c1OC (stereo unspecified) | 2 | · | · | · | · | · | ·
CC(=O)c1c(Cl)nc2cccc3c2c1-c1ccccc1C3=O | 5 | 15 | 33* | 0 | 11 | 3 | >12
Cc1ccc(N=c2ssnc2Cl)cc1 | 3 | -11 | -2 | -1 | 4 | 12 | ·
CCOc1ccc2c(c1)-c1c(ssc1=S)C(C)(C)N2 | · | -12 | 51* | 12 | 96 | -3 | 12*
Cc1ccc(NC(=O)c2sc3ncnc(N4CCN(c5ccccn5)CC4)c3c2C)c(C)c1 | -4 | -20 | 73* | 0 | 3 | 1 | >38
CC1CCCN(C2=C(Cl)C(=O)N(c3cccc(Cl)c3)C2=O)C1 (stereo unspecified) | -4 | -26 | 70* | 0 | -40 | -10 | 8.7*
O=C(CCCSc1ccc(NC(=O)c2ccco2)nn1)Nc1nc2ccccc2s1 | · | · | · | · | -1 | · | ·
O=S(=O)(c1ccc2c(c1)OCCO2)N1CCCSCC1CN1CCCC1 (stereo unspecified) | · | · | · | · | -6 | · | ·
CCCCCC(=O)Cc1cc(O)cc2c1C(=O)Oc1cc(O)c(C(=O)O)c(CCCCC)c1O2 | · | · | 66* | · | 8 | -14 | 7.2*
Cn1cc(NC(=O)Nc2ccc(C(N)=O)cc2)c2ccccc21 | · | · | · | · | -2 | · | ·
CC1=CC(=C2C(=O)c3ccccc3C2=O)C=C(C)N1C | -29 | -48 | 5 | 1 | -5 | 12 | ·
Cc1[nH]nc2c1C1(CCN(C(=O)OCc3ccccc3)CC1)C(C#N)=C(N)O2 | -4 | -25 | 80* | 0 | 8 | -6 | 30*
CSc1nc(-c2ccc(Cl)cc2)nn1C(=O)c1ccco1 | -1 | -49 | 38* | 0 | -7 | 2 | >38
Cc1cccc(OCc2n[nH]c(=S)o2)c1C | -1 | -66 | · | -1 | -1 | 8 | ·
CCOC(=O)CS(=O)(=O)c1nc(-c2ccccc2)cc(C(F)(F)F)n1 | 12 | 1 | 72* | 0 | -19 | 27 | 5.9*
NC(=O)c1ccccc1OCC#CCNC(=O)c1ccc2nsnc2c1 | · | · | · | · | 10 | · | ·
Cc1[nH]nc2c1C(c1cccc(OC(=O)N3CCOCC3)c1)C(C#N)=C(N)O2 (stereo unspecified) | 7 | -10 | 59* | -1 | -14 | -7 | 35*
O=C(N/N=C\c1ccc(-c2ccccc2[N+](=O)[O-])o1)C1COc2ccccc2O1 (stereo unspecified) | -10 | -13 | 33* | 1 | · | -17 | 39*
COC(=O)N/N=C\c1ccc(OC(=O)c2ccco2)cc1 | -3 | -48 | 40* | 3 | · | -5 | >38
Cc1ccc(Cl)c2sc(N(CCCN3CCOCC3)C(=O)c3ccno3)nc12 | · | · | · | · | -11 | · | ·
SMILES | PrPC TRFRET | PrP UTR inh | RecA splice inh | PfHsp40 rescue | PriA SSB inh | BJeLR lethal | GFP chromo cs
Cc1[nH][nH]c(=O)c1C(c1ccc(-c2ccccc2C(=O)O)o1)c1c(C)[nH][nH]c1=O | -6 | -34 | 96* | 0 | 5 | 3 | 0.49*
Clc1ccc(C(Cc2nc3ccccc3[nH]2)=NNc2ccccc2)cc1 | · | · | · | · | 22 | · | ·
CC(C)(C)Nc1nc(Cl)nc(N(C#N)CN2C(=O)c3ccccc3S2(=O)=O)n1 | 5 | -14 | 51* | 3 | -3 | -8 | 39*
CCOC(=O)c1c(C)[nH]c(N=Nc2cccc(C)c2)c1C | 1 | -134 | -3 | 8 | 9 | -12 | ·
CCOc1ccc(C(=O)C2C(=O)N(c3ccccc3)N=C2C)cc1 (stereo unspecified) | · | · | · | · | -7 | · | ·
CCCOc1ccccc1OCC(=O)N1CCN(S(=O)(=O)c2ccc(Cl)cc2)CC1 | -7 | -17 | · | 4 | -4 | · | ·
Nc1ccc(N2CCOCC2)c2nonc12 | -18 | -22 | 95* | 10 | 12 | -4 | 23*
COc1ccccc1NC(=O)C1=C(C)Nc2nnnn2C1c1ccncc1 (stereo unspecified) | -5 | -12 | 39* | 0 | -2 | -3 | >38
Cc1ccc(Nc2cc(C)nn2-c2nc(C)cc(=O)[nH]2)cc1 | · | 29 | 39* | 13 | 32 | 40 | >38
Cc1[nH][nH]c(=O)c1C(c1ccc([N+](=O)[O-])cc1)c1c(C)[nH][nH]c1=O | -6 | 8 | 96* | -1 | -3 | -1 | 0.69*
COc1cccc(Nc2c([N+](=O)[O-])cncc2[N+](=O)[O-])c1 | -23 | -16 | 54* | 2 | 11 | 16 | 21*
Cc1c(C)c2c(C)[nH]nc2oc1=O | 1 | -58 | 2 | 0 | -7 | 2 | ·
CCCCS(=O)(=O)N1CCC(c2nnc(-c3ccco3)s2)CC1 | · | · | · | · | -9 | · | ·
COc1cc([N+](=O)[O-])cc2cc(C(=O)N3CCN(c4cc(Cl)ccc4Cl)CC3)c(=O)oc12 | · | · | · | · | 22 | · | ·
COc1ccc(C=Nc2cccnc2N)cc1 | · | -20 | · | -3 | -16 | -2 | ·
CC(C)NC(=S)NC(c1ccccc1)(c1ccccc1)c1ccccc1 | 13 | -8 | 32* | 3 | 0 | 11 | >38
Cc1nn(C)c(C)c1S(=O)(=O)Nc1ccc2c(c1)CCCN2C(=O)c1ccccc1 | · | · | · | · | -3 | · | ·
COc1cc(NC(C)CCCN)c2ncccc2c1Oc1ccccc1 (stereo unspecified) | 4 | -13 | 36* | -1 | 16 | 9 | 33*
Cc1ccc2nc(NC(=O)CCc3csc(NC(=O)Nc4ccccc4)n3)sc2c1 | · | · | · | · | -20 | · | ·
O=C1C=C(NCCN2CCOCC2)C(=O)c2cnccc21 | · | · | 96* | · | · | 8 | 1*
COC(=O)c1ccsc1N | · | · | · | · | 0 | · | ·
CCCCc1cc(=O)oc2c(CN3CCCC3)c(O)ccc12 | -3 | -29 | -52 | 1 | 5 | 2 | ·
Cc1ccnc(Nc2ccc(NCCNC(=O)C3CCCC3)nn2)c1 | · | · | · | · | -16 | · | ·
CCCn1c(SCC(=O)Nc2ccc(Br)cc2F)nc2c(oc3ccccc32)c1=O | · | · | · | · | -3 | · | ·
